An excerpt weighted towards active compounds, which were near 3.2% of everything screened.
Bst PK mod: Pyruvate Kinase; purified pyruvate kinase, luminescence ATP production; ribose 5-phosphate activator present at AC10; Potency, µM; 1.2% of 51,000 active; in the data active = potency below about 11 µM; inconclusive = mostly about 12 µM to 25 µM;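 the screen sought inhibitors and activators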;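 also: scaled between full activation by ribose 5 phosphate and full inhibition by luteolin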
FLuc inh: qHTS Assay for Inhibitors of Firefly Luciferase; Luciferin 4-monooxygenase (Photinus pyralis), P08659; Potency, µM (top dose mostly 57.1 µM), inactives show at the top dose activity change, negative = inhibition, actives largely listed as inhibitors; 2.2% of 72,000 active; purified firefly luciferase, luminescence, 8 min; active = well fitted inhibition curve with a large enough effect; inconclusive = small, poorly fitted or top-dose-only effect; also: % is scaled to controls: 0 for no effect and ±100 for the full control effect; nearly all actives have a fitted effect of over 40% in size
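Firefly luciferase (PKLight detection mix) with 10 uM ATP in pH 7.2 imidazole buffer (KCl, MgCl2, Tween 20, BSA). Compounds tested across a concentration series (qHTS). Luminescence read after 8 min at ambient temperature.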
GBA mod: Glucocerebrosidase; Lysosomal acid glucosylceramidase (Homo sapiens), P04062; purified enzyme, resorufin glucoside fluorescence (screen aimed at inhibitors), 20 min; Potency, µM; 1.1% of 48,000 active; in the data active = potency below about 15 µM; inconclusive = mostly about 16 µM to 33 µM;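 also: the screen sought inhibitors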
Target sequence (P04062 whole entry, looked up): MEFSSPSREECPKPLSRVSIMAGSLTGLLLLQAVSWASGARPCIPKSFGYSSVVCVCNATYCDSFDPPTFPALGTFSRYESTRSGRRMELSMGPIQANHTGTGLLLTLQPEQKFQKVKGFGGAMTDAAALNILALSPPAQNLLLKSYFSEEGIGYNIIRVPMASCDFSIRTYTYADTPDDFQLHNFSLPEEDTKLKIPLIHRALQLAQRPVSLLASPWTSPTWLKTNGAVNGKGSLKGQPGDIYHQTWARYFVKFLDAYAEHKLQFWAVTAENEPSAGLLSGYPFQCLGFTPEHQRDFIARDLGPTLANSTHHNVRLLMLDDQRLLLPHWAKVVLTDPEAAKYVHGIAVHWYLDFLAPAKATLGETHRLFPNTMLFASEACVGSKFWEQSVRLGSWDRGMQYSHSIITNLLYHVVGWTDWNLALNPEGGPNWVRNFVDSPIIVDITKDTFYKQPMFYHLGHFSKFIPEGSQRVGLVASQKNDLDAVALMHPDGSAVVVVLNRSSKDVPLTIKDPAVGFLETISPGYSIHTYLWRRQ
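Normal human glucocerebrosidase (0.2 nM final) was assayed with resorufin β-D-glucopyranoside (30 uM final) in 50mM citric acid/KH2PO4, 10mM sodium taurocholate, 0.01% tween-20, pH 5.9. Compounds were titrated; fluorescence (Ex 548, Em 600) read after 20 min at RT.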
An asterisk follows results filed as active; i = inactive; u = inconclusive; x = no result shown; [ ] = remark or other dose. Potency is read from the fitted curve at half-maximal effect.

SMILES | Bst PK mod | FLuc inh | GBA mod
Cc1cc2n(n1)C(c1ccccc1)Nc1ccccc1-2 (stereo not drawn) | x | 5% | >77
O=c1c(-c2ccc(F)cc2)nc2cnc(N3CCOCC3)nc2n1C1CC1 | x | 0%[11.4 µM] | x
COc1ccc(OC)c(-c2cc(C(=O)N3CCN(c4ncccn4)CC3)c3ccccc3n2)c1 | >57 | 0% | >77
Cc1nc2ccccc2c2nc3ccccc3n12 | x | -1% | x
c1ccc(-c2noc(-c3cccnc3)n2)nc1 | x | u | >77
COc1cc(C(=O)Nc2ccc3c(c2)OCCO3)c(-n2cnnn2)cc1OC | >57 | 3% | >77
O=C(c1cc(C(F)(F)F)cc(C(F)(F)F)c1)N1CCC[C@@]2(CCN(c3ccncc3)C2)C1 | x | 0%[11.4 µM] | x
CC(C)=CCC/C(C)=C/CO/N=C1/C[C@@H](O)[C@@H](O)[C@@H]2[C@@H]3C(=O)N(C[C@@H]4CCCO4)C(=O)[C@H]3CC[C@H]12 | x | 0%[11.4 µM] | x
Cc1noc(C)c1C(=O)N1CCC2(CC1)CN(c1ncccn1)C2 | x | 1%[11.4 µM] | x
COc1cccc(-c2noc(-c3cccs3)n2)c1 | u | 10µM* | x
Cc1occc1-c1nc(-c2ccccn2)no1 | x | 13µM* | x
CCCC(=O)Nc1cccc(-c2nc3cc(C)c(C)cc3o2)c1 | x | 7.9µM* | x
Cn1c(=O)c2[nH]c(CCNC(=O)c3ccccc3)nc2n(C)c1=O | x | 2%[11.4 µM] | x
O=C(c1ccco1)N1CCC2(CC1)CCN(c1cccc(-c3ccccc3)c1)CC2 | x | 2%[11.4 µM] | x
CNc1oc(-c2ccc(OCc3ccccc3)cc2)nc1C#N | i | -1% | >77
Cc1c(/C(O)=C2/C(=O)C(=O)N(CCN3CCOCC3)C2c2cccs2)cnn1-c1ccccc1 (stereo not drawn) | x | 13µM* | >77
O=S(=O)(Nc1ccc2c(c1)OCO2)c1cccs1 | >57 | -2% | x
c1ccc(CSc2nnnn2-c2cccc3ccccc23)nc1 | 7.4* | 3% | >77
c1ccc2c(c1)nnn1c3ccccc3nc21 | x | 13µM* | x
CN(C)S(=O)(=O)c1ccc(N2CCN(S(=O)(=O)c3ccc(F)cc3)CC2)c(Cl)c1 | 6.1* | 2% | >77
NC(=O)c1cc2ccc(O)cc2oc1=Nc1ccccc1 | u | u | i
COc1ccc(C(=O)Nc2ccc3c(c2)nc2n3CCSC2)cc1 | u | 13µM* | x
CCCCN1CCC[C@@H]1CNC(=O)c1cc(C#N)c2ccccc2c1OC | x | -1% | x
O=C(CCN1CCCCC1)c1csc2ccccc12 | x | 4%[11.4 µM] | x
COc1ccc(OC)c(N=c2oc3cc(O)ccc3cc2C(N)=O)c1 | >57 | 13µM* | >77
SMILES | Bst PK mod | FLuc inh | GBA mod
Cc1ccc2nc(-c3cccc(NC(=O)c4ccc5c(c4)OCCO5)c3)oc2c1 | x | u | i
COc1ccccc1C(=O)Nc1ccc2c(c1)OCO2 | x | 25µM* | x
Cc1ccc(-[n+]2cc(=O)o[nH]2)cc1 | x | 1%[11.4 µM] | x
O=S(=O)(O)c1cc(N=[N+]([O-])c2cc(S(=O)(=O)O)c3ccccc3c2)cc2ccccc12 | x | -3%[11.4 µM] | x
COCC(=O)N1CCC[C@@]2(CCN(C(=O)Nc3cccc(C#N)c3)C2)C1 | x | 2%[11.4 µM] | x
Nc1ncnc2nc(N3CCN(CCO)CC3)[nH]c12 | x | 3%[11.4 µM] | x
Cc1cc(NC(=O)Nc2cccc(C(F)(F)F)c2)no1 | >57 | -1% | x
CCCCNc1ncnc2c1cnn2-c1ccc(Cl)cc1 | x | 10µM* | x
COc1cccc(-c2nc(-c3ccc(NC(=O)c4cccnc4)cc3)no2)c1 | >57 | 1% | >77
CCc1ccc(OCc2nc(-c3ccccn3)no2)c(Br)c1 | u | 13µM* | >77
CCNc1nc(C)nc2c1oc1ccccc12 | >57 | 1% | >77
N#Cc1nc(-c2ccc(OCc3ccc(Cl)cc3)cc2)oc1NCCCn1ccnc1 | 0.33* | 5% | i
Nc1c(OCC(=O)O)ccc2cc(S(=O)(=O)O)ccc12 | x | -2%[11.4 µM] | x
O=C(Oc1cccnc1)c1ccco1 | >26 | 0%[25.5 µM] | x
O=C(O)CCC(O)=C1S(=O)(=O)OCCOS1(=O)=O | x | 1%[11.4 µM] | x
N#Cc1nc(-c2cccs2)oc1N1CCN(c2ccccc2)CC1 | x | 0% | 8.3*
CC(=Nc1cccc(O)c1)c1sc2ccccc2c1O | 8.2* | 7.9µM* | x
O=C(O)[C@@H](O)[C@@H](O)[C@@H](O[C@H]1O[C@@H](CO)[C@@H](O)[C@@H](O)[C@@H]1O)[C@@H](O)CO | x | 4%[25.5 µM] | x
COC(=O)C/C=C\[C@@H](C)[C@@H](/C=N\OC[C@@H](O)COCc1ccco1)OC | x | -1%[11.4 µM] | x
COc1ccccc1OC[C@H](O)CN1CCN(CC(=O)Nc2c(C)cccc2C)CC1 | x | 0% | x
COC(=O)c1sc2ccccc2c1C(=O)OC | >57 | 2% | >77
COc1cccc(Nc2ncc3ncc(=O)n(C[C@H]4CCCO4)c3n2)c1 | x | 2%[11.4 µM] | x
O=C(Nc1cccc(-c2cn3cccnc3n2)c1)c1ccc2c(c1)OCO2 | x | 16µM* | x
COc1ccc(-c2noc(-c3ccc(Cl)cc3)n2)cc1 | 5.4* | u | >77
O=C1c2ccccc2-c2n[nH]c3cccc1c23 | x | 0% | x
SMILES | Bst PK mod | FLuc inh | GBA mod
CCCCOC(=O)Cn1c(=N)n(CCC)c2ccccc21 | >57 | 3% | 11*
O=C(OCc1nc2ccccc2c(=O)[nH]1)c1cccs1 | >57 | 0% | >77
CCN(c1cccc(C)c1)S(=O)(=O)c1ccc2c(c1)CCN2C(C)=O | >57 | 0% | >77
O=C(Cc1ccccc1)Nc1ccc(CN2CCOCC2)cc1 | >57 | -25% | >77
O=C(COc1ccc(S(=O)(=O)NC2CCCCC2)cc1Cl)NCC1CCCO1 (stereo not drawn) | >57 | 2% | 14*
O=C(Nc1nc2c(s1)C(=O)CCC2)c1ccccc1 | x | 13µM* | x
c1ccc(CCc2nc(-c3cccnc3)no2)cc1 | >57 | -6% | >77
COc1ccc(NC(=O)Nc2cccc(C(=O)N3CCOCC3)c2)cc1OC | >26 | -8%[25.5 µM] | x
Cc1cc(NC(=O)c2sc(Nc3cccc(C(F)(F)F)c3)nc2N)no1 | x | -2% | 12*
CCN(CC)c1ccc(NC(=O)C(C)C)cc1 | >57 | -1% | >77
COC(=O)C/C=C\[C@@H](C)[C@@H](/C=N\O[C@@H](C)c1cn([C@H](CO)Cc2ccccc2)nn1)NS(=O)(=O)c1ccc(C)cc1 | x | -2%[11.4 µM] | x
c1ccc(B2OC[C@@H]3OB(c4ccccc4)O[C@H]([C@@H]4COB(c5ccccc5)O4)[C@@H]3O2)cc1 | x | 1%[11.4 µM] | x
CN(C)Cc1ccc(C(C)(C)C)cc1-c1cc(C(C)(C)C)ccc1CN(C)C | x | 1%[11.4 µM] | x
COCCNc1ncnc2ccc(-c3ccc(N(C)C)cc3)cc12 | x | 0%[2.29 µM] | x
CN(C)Cc1ccccc1-c1cncnc1NCc1ccccc1 | x | -2%[2.29 µM] | x
Cc1cc(=O)[nH]c(SCC(=O)N2CCC(C(N)=O)CC2)n1 | >57 | 2% | >77
CCC(C(=O)Nc1nccs1)c1ccccc1 (stereo not drawn) | x | -3% | x
CN1CCN(c2ccc(C(=O)c3ccc(F)cc3)cc2)CC1 | x | 25µM* | x
Nc1c(-c2ccccc2)n[nH]c1-c1ccccc1 | x | u | >77
COc1cc(-c2nnc(-c3cccs3)o2)cc(OC)c1OC | >57 | -3% | >77
O=C(Nc1ccc2c(c1)OCO2)C1CCN(S(=O)(=O)c2cccc3cccnc23)CC1 | 6.7* | 0% | >77
CCC(=O)O[C@@]1(C(=O)SCF)[C@@H](C)C[C@H]2[C@@H]3C[C@@H](F)C4=CC(=O)C=C[C@@]4(C)[C@]3(F)[C@@H](O)C[C@]21C | x | 2%[25.5 µM] | x
O=C(Cn1cnc2ccccc2c1=O)c1ccc2c(c1)OCCO2 | x | 13µM* | >77
COc1ccc(CNc2nc(-c3ccc(N(C)C)cc3)nc3ccccc23)c(OC)c1 | x | -4%[2.29 µM] | x
COc1ccc(C(=O)NCC(=O)NC2=NCCS2)cc1 | x | 1% | x
Cc1ccc(S(=O)(=O)Nc2ccc(C(=O)Nc3cc(C)on3)cc2)cc1 | >57 | -1% | 0.16*
COc1ccc(-c2noc(CCC(=O)Nc3cc(Cl)c(OC)cc3OC)n2)cc1 | >57 | 16µM* | x
